# Compound activity (PubChem BioAssay)
# UGM FP inh: M. tuberculosis UGM enzyme inhibitors, primary screen, biochemical, fluorescence polarization, single point | hit rate 0.06% among 320,000 | inhibition, % at 10 µM | UDP-galactopyranose mutase (Mycobacterium tuberculosis (strain ATCC 25618 / H37Rv)), … | AID 504406, 2011 | purified UGM, fluorescence polarization probe displacement; in the data active = inhibition above about 10%, passing the limit was not always enough
# RecA intein inh: Mtb RecA intein splicing inhibitors, primary screen, biochemical, fluorescence, HTS; cell-free RecA intein splicing; inhibition, % (no concentration beside the values); hit rate 0.75% among 290,000; AID 2221, 2009; in the data active = inhibition above about 30%;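 note: 0% = vehicle wells and 100% = reference inhibitor control wells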
# MazEF act: activators of E. coli MazEF toxin-antitoxin RNase, primary screen, biochemical, fluorescence, uHTS; FAM/BHQ RNA-DNA oligo cleavage fluorescence, 5 h; activation, % at 20 µM; hit rate 0.32% among 350,000; AID 504720, 2011; in the data active = activation above about 50%
# TcdB inh: TcdB glycohydrolase inhibitors, primary screen, biochemical, single point, plate reader | Toxin B (Clostridioides difficile), P18177 | TcdB glycohydrolase enzymatic assay | inhibition, % at 9.99 µM | hit rate 0.24% among 350,000 | AID 652162, 2013; in the data active = inhibition above about 10%
# Rv3671c inh: Rv3671c serine protease inhibitors, primary screen, biochemical, fluorescence polarization, M. tuberculosis H37Rv; inhibition, % at 5.96 µM; hit rate 0.048% among 320,000; in the data active = inhibition above about 38%;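 note: extracellular domain of Rv3671c used as enzyme; 0% = enzyme with DMSO and 100% = no enzyme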
# Mtb bLac sens: beta-lactam sensitization of Mtb H37Rv, H37Rv. AID 434955, 2010. hit rate 0.27% among 330,000. inhibition, % at 25 µM. M. tuberculosis H37Rv growth with meropenem, percent inhibition; call rule not given here;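 note: growth measured after seven days incubation then overnight dye step; 0% = bacteria only wells and 100% = bacteria with antibiotic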
# * = called active by the depositor; ? = inconclusive; . = no result given; + = active, no number. An excerpt weighted towards active compounds, which were near 0.97% of everything screened.
SMILES,UGM FP inh,RecA intein inh,MazEF act,TcdB inh,Rv3671c inh,Mtb bLac sens
Cc1ccc(C)c(CN2C(=O)COc3ccc(C(=O)c4ccccc4C(=O)O)cc32)c1,2,7,-3,14*,-4,1
COc1ccc(S(=O)(=O)N(C)C[C@@H]2Oc3ccc(NC(=O)c4ccncc4)cc3CC(=O)N([C@@H](C)CO)C[C@H]2C)cc1,.,.,.,1,.,.
O=C(c1nnsc1S(=O)(=O)c1ccc(Cl)cc1)N1CCOCC1,.,21,1,0,.,.
O=S(=O)(NC1CCCCCCC1)c1ccc(F)cc1,5,-1,-6,12*,1,-3
COc1ccccc1N1C(=O)S/C(=C\c2cc(C)n(C)c2C)C1=O,0,-7,+,2,4,3
OC(CNCc1cccs1)c1ccccc1 (configuration not stated),1,0,6,.,2,4
C#CCOCCOCCOCCNc1nc(N2CCN(C(=O)[C@H]([C@@H](C)CC)n3cc([C@@H](N)CO)nn3)CC2)nc(N2CCN(C(=O)[C@H]([C@@H](C)CC)n3cc([C@@H](N)Cc4ccc(O)cc4)nn3)CC2)n1,0,6,9,.,2,-5
Cc1ccc(N=C2NC(=O)/C(=C/c3cccs3)S2)cc1C,1,-1,54*,.,-47,82
CCOC(=S)SCC(=O)Nc1nc(-c2ccccc2)cs1,1,43*,5,.,1,1
OCC1CCCN(C(=S)Nc2ccc(OC(F)F)cc2)C1 (configuration not stated),1,-1,6,-8,-7,0
CN(N=Cc1cccc2cccnc12)c1ccc([N+](=O)[O-])cc1[N+](=O)[O-],.,.,935*,2,.,.
CCCNC(=O)Cc1ccc(N)cc1,.,.,.,-1,.,.
CC(=O)N1CC[C@@H]2[C@@H](CO)Nc3ccc(-c4ccccc4)cc3[C@@H]21,.,.,.,11*,.,.
CCOC(=O)c1nn(-c2ccc(F)cc2)c(=O)c2c(N)scc12,1,22,-2,0,-8,0
Cc1cc(C(=O)CSc2nncn2C)c(C)n1-c1ccccc1,-2,2,57*,5,-6,1
COc1ccc(N2C(=O)NC(=O)/C(=C/c3cccc(OC(=O)c4cccs4)c3)C2=O)cc1Cl,2,10,-2,1,-9,?
COc1ccc(C#Cc2ccc3c(c2)O[C@H](CN(C)C(C)=O)[C@@H](C)CN([C@H](C)CO)S3(=O)=O)cc1,.,.,.,0,.,.
COc1ccc(CN(C)C[C@H]2Oc3ccc(NS(=O)(=O)c4ccc(Cl)cc4)cc3C(=O)N([C@H](C)CO)C[C@@H]2C)cc1,.,.,.,-3,.,.
CC12CCC3C(=CCc4cc(O)ccc43)C1CC(=NO)C2O (configuration not stated),.,.,1,13*,.,.
CCC(=O)Nc1c(C)nn(-c2ccc(C)c(C)c2)c1C,2,-4,9,0,0,4
O=c1[nH]cc(NCc2ccccc2)c(=O)[nH]1,.,.,10,0,.,.
Cc1ccc(C(=O)Oc2ccc([N+](=O)[O-])cc2)cc1S(=O)(=O)N1CCCCCC1,1,30*,-7,.,1,4
COc1ccccc1C#Cc1ccc([C@H]2[C@@H](CO)N3CCCCN(C(=O)C4CC4)C[C@@H]23)cc1,.,.,.,-4,.,.
Cc1ccc2ccc(C3C(=O)c4ccccc4C3=O)nc2c1,3,0,85*,3,-18,7
CCN1/C(=C/c2ccc3cc(C)ccc3[n+]2CC)Sc2ccccc21,-11,4,69*,0,-9,100
COc1ccc(C(=O)O/N=C2\C(=O)N(C)c3ccccc32)cc1,-1,.,38,0,5,5
CN(Cc1ccc(Cl)s1)C(=O)CCl,0,43*,3,-1,3,100
CCCN1[C@@H]2Cn3c(cccc3=O)[C@H]1[C@@H](C(=O)N[C@@H](C)c1ccccc1)[C@@H]2CO,.,.,.,0,.,.
